The text below walks through data of PubChem BioAssay AID1508601 (ICCB-Longwood Screening Facility, Harvard Medical School, 2020).

In all, about 5,700 compounds went through this assay and about 85 (1%) were called active. Cut-off read from the data, not from the text of the source: active = p53-positive nuclei above about 36% (passing the limit was not always enough); inactive = the rest. The sample as a whole holds a higher share of actives than the screen did. Peptide text beside a SMILES is read from it. * marks the point of attachment. Cbz = O=C(OCc1ccccc1)*

A short description of experiment [1]: p53 stabilisation in HPV-positive human cells, imaging, p53-positive nuclei imaging, 24 h, 48 h (AID 1508601). As to conditions: 24/48 h.
Experiment [2] has as its target Cellular tumor antigen p53 (Homo sapiens) (UniProt P04637). The experiment is described as above. The settings on record: 24/48 h, stronger effect = higher value.
[3] abbreviates: measured here: cell number at 24 h, Library stock concentration: 3.33 mM.
Where [4] appears, read: measured here: cell number at 48 h, Library stock concentration: 3.33 mM.
The mark [5] stands for this setting: Library stock concentration: 3.33 mM.
The mark [6] stands for this setting: measured here: p53 positive nuclei at 24 h, Library stock concentration: 3.33 mM.
Where [7] appears, read: measured here: cell number at 24 h, Library stock concentration: 80 uM.
[8] abbreviates: measured here: cell number at 24 h, Library stock concentration: 400 uM.
Where [9] appears, read: measured here: cell number at 24 h, Library stock concentration: 2 mM.
[10] abbreviates: measured here: cell number at 24 h, Library stock concentration: 10 mM.
[11] abbreviates: measured here: cell number at 48 h, Library stock concentration: 80 uM.
[12] abbreviates: measured here: cell number at 48 h, Library stock concentration: 400 uM.
[13] abbreviates: measured here: cell number at 48 h, Library stock concentration: 2 mM.
The mark [14] stands for this setting: measured here: cell number at 48 h, Library stock concentration: 10 mM.
Setting [15] is: Library stock concentration: 80 uM.
Setting [16] is: Library stock concentration: 400 uM.
Setting [17] is: Library stock concentration: 2 mM.
Setting [18] is: Library stock concentration: 10 mM.
[19] abbreviates: measured here: p53 positive nuclei at 24 h, Library stock concentration: 80 uM.
[20] abbreviates: measured here: p53 positive nuclei at 24 h, Library stock concentration: 400 uM.
[21] abbreviates: measured here: p53 positive nuclei at 24 h, Library stock concentration: 2 mM.
Where [22] appears, read: measured here: p53 positive nuclei at 24 h, Library stock concentration: 10 mM.

Sequence of Cellular tumor antigen p53 (Homo sapiens) (P04637 whole entry, looked up): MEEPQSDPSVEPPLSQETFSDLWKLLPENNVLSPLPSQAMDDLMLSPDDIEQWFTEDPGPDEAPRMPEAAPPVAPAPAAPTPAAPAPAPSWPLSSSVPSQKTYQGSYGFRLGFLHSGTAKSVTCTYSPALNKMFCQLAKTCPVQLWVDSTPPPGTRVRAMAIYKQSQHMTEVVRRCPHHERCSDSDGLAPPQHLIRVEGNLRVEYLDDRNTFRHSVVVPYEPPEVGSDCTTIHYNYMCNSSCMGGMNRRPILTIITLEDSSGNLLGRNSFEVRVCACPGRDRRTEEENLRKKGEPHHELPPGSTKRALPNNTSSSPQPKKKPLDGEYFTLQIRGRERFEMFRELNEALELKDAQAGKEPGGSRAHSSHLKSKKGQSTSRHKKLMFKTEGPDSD

With `O=C(Nc1ccccc1Br)NC1CCN(c2ccc(C(F)(F)F)cn2)C1` (stereo unspecified), the nuclei count, normalised is 102% in experiment [1] (setting [3]) and 96.3% in experiment [1] (setting [4]). Also, the p53-positive nuclei, normalised was -0.163% (inactive) in experiment [2] (setting [5]) and -0.314% in experiment [2] (setting [6]).

On to `CCCCC/C=C\C/C=C\C/C=C\C/C=C\CCCC(=O)C(F)(F)F`, for which the nuclei count, normalised in experiment [1] (measured here: cell number at 24 h, concentration not given here) was found to be 108%; in experiment [1] (measured here: cell number at 48 h, concentration not given here), 109%. Besides, the p53-positive nuclei, normalised in experiment [2] (concentration not given here) is -0.148% (inactive); in experiment [2] (measured here: p53 positive nuclei at 24 h, concentration not given here) it was -0.0854%.

With `Nc1ncn([C@@H]2O[C@@H](CO)[C@H](O)[C@@H]2O)c(=O)n1`, the nuclei count, normalised is 122% in experiment [1] (setting [7]); 116% in experiment [1] (setting [8]); 110% in experiment [1] (setting [9]); 65.9% in experiment [1] (setting [10]); 122% in experiment [1] (setting [11]); 116% in experiment [1] (setting [12]). For the same molecule, the nuclei count, normalised in experiment [1] (setting [13]) came out at 111%; in experiment [1] (setting [14]), 63.4%. Besides, the p53-positive nuclei, normalised is -0.241% (inactive) in experiment [2] (setting [15]); -0.762% (inactive) in experiment [2] (setting [16]); -0.515% (inactive) in experiment [2] (setting [17]); 0.325% (inactive) in experiment [2] (setting [18]); 1.31% in experiment [2] (setting [19]); -0.12% in experiment [2] (setting [20]). In addition, the values for the p53-positive nuclei, normalised in experiment [2] (setting [21]) and in experiment [2] (setting [22]) were 0.0304% and 0.106%, respectively.

Turning to `CC(C)CC(C=O)NC(=O)C(CC(C)C)NC(=O)C(CC(C)C)NC(=O)OCc1ccccc1` (stereo not drawn) (Cbz-Leu-Leu-Leu-aldehyde; configuration not given here), the nuclei count, normalised in experiment [1] (measured here: cell number at 24 h, Library stock concentration: 46 uM) was determined as 112%; in experiment [1] (measured here: cell number at 24 h, Library stock concentration: 278 uM), 112%; in experiment [1] (measured here: cell number at 24 h, Library stock concentration: 1.67 mM), 62%; in experiment [1] (setting [3]), 46.1%; in experiment [1] (setting [10]), 59.9%; in experiment [1] (measured here: cell number at 48 h, Library stock concentration: 46 uM), 111%. In addition, the nuclei count, normalised in experiment [1] (measured here: cell number at 48 h, Library stock concentration: 278 uM) amounted to 104%; in experiment [1] (measured here: cell number at 48 h, Library stock concentration: 1.67 mM) it was 46.9%; in experiment [1] (setting [4]) it was 38.7%; in experiment [1] (setting [14]), 46.7%. Besides, the p53-positive nuclei, normalised in experiment [2] (Library stock concentration: 46 uM) was -0.152% (inactive); in experiment [2] (Library stock concentration: 278 uM) it was 0.0393% (inactive); in experiment [2] (Library stock concentration: 1.67 mM) it was 92% (active); in experiment [2] (setting [5]), 92% (active); in experiment [2] (setting [18]) it was 106% (active); in experiment [2] (measured here: p53 positive nuclei at 24 h, Library stock concentration: 46 uM) it was 0.0832%. The p53-positive nuclei, normalised in experiment [2] (measured here: p53 positive nuclei at 24 h, Library stock concentration: 278 uM) was -0.0262%; in experiment [2] (measured here: p53 positive nuclei at 24 h, Library stock concentration: 1.67 mM), 44.6%; in experiment [2] (setting [6]), 87.5%; in experiment [2] (setting [22]), 135%.

For `CC(=O)NC(CC(C)C)C(=O)NC(CC(C)C)C(=O)NC(C=O)CCCN=C(N)N` (stereo unspecified), the nuclei count, normalised is 88.7% in experiment [1] (setting [7]); 87.3% in experiment [1] (setting [8]); 62.5% in experiment [1] (setting [9]); 67.4% in experiment [1] (setting [10]); 91.5% in experiment [1] (setting [11]); 90.5% in experiment [1] (setting [12]). Moreover, the nuclei count, normalised in experiment [1] (setting [13]) was 69%; in experiment [1] (setting [14]), 72.9%. For the same molecule, the p53-positive nuclei, normalised in experiment [2] (setting [15]) was 0.011% (inactive); in experiment [2] (setting [16]) it was -0.0354% (inactive); in experiment [2] (setting [17]), -0.0908% (inactive); in experiment [2] (setting [18]) it was -0.0909% (inactive); in experiment [2] (setting [19]), -0.0474%; in experiment [2] (setting [20]), -0.0442%. Moreover, the p53-positive nuclei, normalised in experiment [2] (setting [21]) is 0.0943%; in experiment [2] (setting [22]), -0.12%.

Consider `CC(NC(=O)C(Cc1ccccc1)NC(=O)OCc1ccccc1)C(=O)CF` (stereo unspecified), for which the nuclei count, normalised in experiment [1] (setting [3]) was determined as 108%; in experiment [1] (setting [4]), 101%. Moreover, the figures for the p53-positive nuclei, normalised in experiment [2] (setting [5]) and in experiment [2] (setting [6]) were -0.054% (inactive) and -0.116%, respectively.

Take `C=CC(=O)N1CCc2ccc(-n3c(=O)ccc4cnc5ccc(-c6cnn(C)c6)cc5c43)cc21`: the nuclei count, normalised in experiment [1] (setting [7]) amounted to 107%; in experiment [1] (setting [8]) it was 102%; in experiment [1] (setting [9]) it was 74.7%; in experiment [1] (setting [10]) it was 48.5%; in experiment [1] (setting [11]) it was 108%; in experiment [1] (setting [12]) it was 102%. Also, the results for the nuclei count, normalised in experiment [1] (setting [13]) and in experiment [1] (setting [14]) were 84.2% and 37.4%, respectively. Further, the p53-positive nuclei, normalised in experiment [2] (setting [15]) is -0.0335% (inactive); in experiment [2] (setting [16]) it was -0.203% (inactive); in experiment [2] (setting [17]), -0.00288% (inactive); in experiment [2] (setting [18]), 0.846% (inactive); in experiment [2] (setting [19]), -0.0563%; in experiment [2] (setting [20]), -0.129%. Besides, the p53-positive nuclei, normalised in experiment [2] (setting [21]) was -0.129%; in experiment [2] (setting [22]) it was 0.0284%.

Consider `CS(=O)(=O)c1ccc(C(CC2CCCC2)C(=O)Nc2nccs2)cc1` (stereo unspecified), for which the nuclei count, normalised in experiment [1] (setting [7]) was found to be 117%; in experiment [1] (setting [8]), 108%; in experiment [1] (setting [9]) it was 110%; in experiment [1] (setting [10]) it was 109%; in experiment [1] (setting [11]), 110%; in experiment [1] (setting [12]), 104%. Moreover, the figures for the nuclei count, normalised in experiment [1] (setting [13]) and in experiment [1] (setting [14]) were 100% and 106%, respectively. Moreover, the p53-positive nuclei, normalised in experiment [2] (setting [15]) was 0.258% (inactive); in experiment [2] (setting [16]), 0.124% (inactive); in experiment [2] (setting [17]), 0.01% (inactive); in experiment [2] (setting [18]), -0.00666% (inactive); in experiment [2] (setting [19]), -0.031%; in experiment [2] (setting [20]) it was -0.122%. Besides, the p53-positive nuclei, normalised in experiment [2] (setting [21]) is 0.0254%; in experiment [2] (setting [22]), -0.0737%.
